From PubChem BioAssay (Tox21)
Records with an inconclusive call do not appear. Activity calls are given as the source filed them. Unless noted, calls follow the shape of the full dose curve.

Tests used:
[1] = Nuclear factor erythroid 2-related factor 2/antioxidant responsive element (Nrf2/ARE) small molecule agonists: qHTS cell viability counter screen in human keratinocytes (AID 1919968; active = well fitted curve in the direction sought with a large enough effect in the repeat runs; an effect the other way counts as inactive or inconclusive; also: nearly all actives have a fitted effect of over 55% in size; also: potency is read from the fitted curve at half-maximal effect)
In short: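 Viability counter-screen: KeratinoSens reporter cells, DMSO-delivered compounds, 23 h at 37 C, CellTiter-Fluor fluorescence.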

[2] = Nuclear factor erythroid 2-related factor 2/antioxidant responsive element (Nrf2/ARE) small molecule agonists: luciferase reporter gene qHTS assay in human keratinocytes (AID 1919969); also: nearly all actives have a fitted effect of over 35% in size; also: potency is read from the fitted curve at half-maximal effect
[3] = biological target: Gonadotropin-releasing hormone receptor (Homo sapiens) (UniProt P30968); assay: Human gonadotropin-releasing hormone receptor (GnRHR) small molecule agonists, calcium flux assay in GnRHR-HEK293 cells (AID 1920063); also: nearly all actives have a fitted effect of over 35% in size; also: potency is read from the fitted curve at half-maximal effect
In short: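 Tox21-format agonist screen using human GnRHR-expressing HEK293 cells and a fluorescent calcium dye; kinetic 3-min fluorescence reading after compound addition, 15-point concentration series run in triplicate.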

[4] = G protein-coupled receptor (GPCR) small molecule agonists, calcium flux assay: HEK293 wild type cell line counter screen (AID 1920065)
In short: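 In this agonist-mode screen, ATP is the positive control and DMSO the vehicle. Cells grow 18 h before a 1 h dye incubation at 37 C; signal is taken at Ex/Em 480/540 over 3 min.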

[5] = p53 small molecule agonists, cell-based qHTS assay with human liver microsomes: qHTS cell viability counter screen (AID 1963579); also: nearly all actives have a fitted effect of over 45% in size; also: potency is read from the fitted curve at half-maximal effect
In short: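 Seed p53RE-bla cells at 4,000 per well; incubate 5 h at 37 C; add compound, human liver microsomes and NADPH; incubate 16 h at 37 C; add CellTiter-Glo; after 30 min at room temperature, read luminescence.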

[6] = p53 small molecule agonists, cell-based qHTS assay: qHTS cell viability counter screen (AID 1963581); also: nearly all actives have a fitted effect of over 45% in size; also: potency is read from the fitted curve at half-maximal effect
In short: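 Compounds are pinned onto HCT-116 p53RE-bla cells and left 16 h at 37 C. Following the reporter FRET read, ATP is quantified by CellTiter-Glo luminescence after 30 min at room temperature.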

[7] = cAMP Responsive Elements (CRE) small molecule agonists, cell-based qHTS assay (AID 1963590)
In short: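 FRET-based beta-lactamase readout (LiveBLAzer B/G, 2 h RT) quantified CRE activation in HEK 293T CRE-bla cells after 3 h treatment with DMSO-dissolved compounds.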

[8] = biological target: D(2) dopamine receptor (Homo sapiens) (UniProt P14416); assay: Dopamine D2 receptor (DRD2) small molecule agonists, cell-based qHTS assay (AID 1963594); also: nearly all actives have a fitted effect of over 35% in size
In short: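 cAMP accumulation in DRD2-HEK293 cells measured by HTRF after 1 h detection; compounds added 10 min before NKH477 (200nM […]) forskolin-analogue stimulation, 30 min at room temperature, with Ro20-1724 present at 0.1 mM final.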

[9] = biological target: KiSS-1 receptor (Homo sapiens) (UniProt Q969F8); assay: Human kisspeptin (KISS1R) small molecule agonists, calcium flux assay in KISS1R-HEK293 cells (AID 1920064; active = well fitted curve in the direction sought with a large enough effect in the repeat runs; an effect the other way counts as inactive or inconclusive)
In short: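 Intracellular calcium mobilization in KISS1R-HEK293 cells was recorded by fluorescence (Ex/Em 480/540) for 3 min following compound addition to cells pre-loaded 1 h with calcium dye.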

[10] = p53 small molecule agonists, cell-based qHTS assay with human liver microsomes (AID 1963577)
In short: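 Cells carrying a p53-responsive bla reporter were rested 5 h (37 C, 5% CO2) before compound transfer. Human liver microsomes plus NADPH, 0.5 mg/mL final apiece, supplied metabolism during the 16 h 37 C exposure.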

[11] = p53 small molecule agonists, cell-based qHTS assay with rat liver microsomes (AID 1963578)
In short: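 Fluorescence from a beta-lactamase reporter under a p53 response element was measured after cells had been incubated 16 h at 37 C with test compound and rat liver microsomes plus NADPH (0.5 mg/mL final each).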

[12] = biological target: 5-hydroxytryptamine receptor 2A (Homo sapiens) (UniProt P28223); assay: 5-hydroxytryptamine receptor 2A (HTR2A) small molecule antagonists, cell-based qHTS assay (AID 1963586); also: nearly all actives have a fitted effect of over 45% in size; also: potency is read from the fitted curve at half-maximal effect
In short: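 Antagonist-mode intracellular calcium assay: DOI (4 nM) added after 5 min compound pre-incubation at room temperature to dye-loaded HTR2A-CHO cells. Fluorescence followed for 3 min, sampled every second.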

[13] = biological target: 5-hydroxytryptamine receptor 2A (Homo sapiens) (UniProt P28223); assay: 5-hydroxytryptamine receptor 2A (HTR2A) small molecule agonists, cell-based qHTS assay (AID 1963587); also: nearly all actives have a fitted effect of over 30% in size; also: potency is read from the fitted curve at half-maximal effect
In short: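 Kinetic calcium-flux fluorescence (2 min, 1 sec intervals) after compound addition in agonist mode. HTR2A-CHO cells were cultured 18 h, then dye-loaded 1 h at 37 C.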

[14] = biological target: Muscarinic acetylcholine receptor M1 (Homo sapiens) (UniProt P11229); assay: Cholinergic receptor muscarinic 1 (CHRM1) small molecule antagonists, cell-based qHTS assay (AID 1963588); also: nearly all actives have a fitted effect of over 40% in size; also: potency is read from the fitted curve at half-maximal effect
In short: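 CHRM1-CHO calcium-flux assay, antagonist mode. Cells were seeded 18 h, dye-loaded 1 h at 37 C and given compound for 5 min at RT, then acetylcholine was added at 50nM. FDSS fluorescence was read 3 min; 15 concentrations, three runs.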

[15] = p53 small molecule agonists, cell-based qHTS assay with rat liver microsomes: qHTS cell viability counter screen (AID 1963580); also: nearly all actives have a fitted effect of over 45% in size
In short: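 Intracellular ATP, by CellTiter-Glo luminescence, defines viability. HCT-116 p53RE-bla cells, 4,000 per well, were compound-treated in the presence of rat liver microsomes and NADPH for 16 h at 37 C.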

[16] = biological target: Muscarinic acetylcholine receptor M1 (Homo sapiens) (UniProt P11229); assay: Cholinergic receptor muscarinic 1 (CHRM1) small molecule agonists, cell-based qHTS assay (AID 1963589); also: nearly all actives have a fitted effect of over 35% in size
In short: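 Stable CHRM1-CHO cells (human receptor) were incubated 18 h, dye-loaded for 1 h at 37 C and exposed to test compounds for agonist activity, with calcium-dependent fluorescence followed kinetically.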

[17] = biological target: Beta-2 adrenergic receptor (Homo sapiens) (UniProt P07550); assay: Adrenergic beta2 receptor (ADRB2) small molecule antagonists, cell-based qHTS assay (AID 1963592); also: nearly all actives have a fitted effect of over 50% in size; also: potency is read from the fitted curve at half-maximal effect
In short: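 Cells (CHO, stable ADRB2 overexpression) incubated 18-20hr at 37C; compounds added from DMSO; agonist mix (1nM isoproterenol, 100uM IBMX, 25uM Ro-20-1724) added; 0.5hr RT; d2-cAMP and anti-cAMP-cryptate added; 1hr RT; 665/615 nm read.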

[18] = biological target: D(2) dopamine receptor (Homo sapiens) (UniProt P14416); assay: Dopamine D2 receptor (DRD2) small molecule antagonists, cell-based qHTS assay (AID 1963595; active = well fitted inhibition curve with a large enough effect in the signal ratio in the repeat runs, with a control signal flat; the % refers to the signal ratio; also: potency is read from the fitted curve at half-maximal effect)
In short: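 HEK293 cells stably expressing DRD2 were preincubated with 0.1 mM Ro20-1724, then with compound for 10 min at room temperature. Cells were stimulated with 200 nM NKH477 plus 12 nM quinpirole for 30 min, and cAMP was read by HTRF.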

[19] = cAMP Responsive Elements (CRE) small molecule antagonists, cell-based qHTS assay (AID 1963591; active = well fitted inhibition curve with a large enough effect in the signal ratio in the repeat runs, not every such curve was filed as active; the % refers to the signal ratio)
In short: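 qHTS in CRE-bla HEK 293T cells: compound in DMSO, then 0.25 uM NKH477 (final), 3 h at 37 °C/5% CO2; beta-lactamase FRET read-out after 2 h substrate incubation.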

[20] = biological target: Beta-2 adrenergic receptor (Homo sapiens) (UniProt P07550); assay: Adrenergic beta2 receptor (ADRB2) small molecule agonists, cell-based qHTS assay (AID 1963593);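 also: CHO cells stably overexpressing human ADRB2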
In short: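 CHO cells stably over-expressing ADRB2 were plated overnight at 37C, then dosed with compounds plus a stimulation mix containing 100uM IBMX and 25uM Ro-20-1724 for 0.5hr at room temperature. cAMP was measured by HTRF competition, 1hr.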

Measured: Potency

Gonadotropin-releasing hormone receptor (Homo sapiens), sequence (P30968 whole entry, looked up): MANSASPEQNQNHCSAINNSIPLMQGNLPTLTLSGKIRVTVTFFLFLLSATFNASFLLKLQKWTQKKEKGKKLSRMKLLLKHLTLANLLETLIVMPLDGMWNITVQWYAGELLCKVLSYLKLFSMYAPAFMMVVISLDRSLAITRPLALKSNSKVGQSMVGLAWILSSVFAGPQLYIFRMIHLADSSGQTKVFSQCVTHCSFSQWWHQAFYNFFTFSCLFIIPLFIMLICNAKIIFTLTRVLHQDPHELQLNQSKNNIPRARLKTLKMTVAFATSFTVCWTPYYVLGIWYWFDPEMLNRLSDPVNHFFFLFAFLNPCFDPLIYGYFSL
Muscarinic acetylcholine receptor M1 (Homo sapiens), sequence (P11229 whole entry, looked up): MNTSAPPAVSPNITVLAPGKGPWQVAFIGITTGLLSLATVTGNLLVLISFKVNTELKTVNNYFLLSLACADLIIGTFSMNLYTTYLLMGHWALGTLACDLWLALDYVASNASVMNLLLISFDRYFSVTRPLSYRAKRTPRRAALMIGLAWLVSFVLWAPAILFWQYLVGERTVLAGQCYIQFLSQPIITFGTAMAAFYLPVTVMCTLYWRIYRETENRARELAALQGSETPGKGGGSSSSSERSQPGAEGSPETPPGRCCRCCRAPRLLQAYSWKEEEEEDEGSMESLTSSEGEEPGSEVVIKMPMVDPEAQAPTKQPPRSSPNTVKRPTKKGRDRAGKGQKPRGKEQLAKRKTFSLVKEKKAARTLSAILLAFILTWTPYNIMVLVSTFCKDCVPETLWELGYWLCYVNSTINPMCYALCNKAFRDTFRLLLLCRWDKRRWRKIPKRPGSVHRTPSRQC
5-hydroxytryptamine receptor 2A (Homo sapiens), sequence (P28223 whole entry, looked up): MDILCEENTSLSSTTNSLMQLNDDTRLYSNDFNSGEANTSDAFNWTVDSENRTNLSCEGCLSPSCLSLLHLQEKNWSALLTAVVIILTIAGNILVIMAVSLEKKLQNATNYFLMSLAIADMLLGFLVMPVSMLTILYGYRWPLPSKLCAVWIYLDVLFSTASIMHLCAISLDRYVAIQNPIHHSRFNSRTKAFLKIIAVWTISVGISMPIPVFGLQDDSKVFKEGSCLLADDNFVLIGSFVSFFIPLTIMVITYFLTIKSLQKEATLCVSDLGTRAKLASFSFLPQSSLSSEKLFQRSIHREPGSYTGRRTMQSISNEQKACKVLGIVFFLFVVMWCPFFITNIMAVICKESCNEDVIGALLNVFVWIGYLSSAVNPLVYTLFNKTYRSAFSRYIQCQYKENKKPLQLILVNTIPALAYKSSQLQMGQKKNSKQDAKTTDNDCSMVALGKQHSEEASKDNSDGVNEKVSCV
Beta-2 adrenergic receptor (Homo sapiens), sequence (P07550 whole entry, looked up): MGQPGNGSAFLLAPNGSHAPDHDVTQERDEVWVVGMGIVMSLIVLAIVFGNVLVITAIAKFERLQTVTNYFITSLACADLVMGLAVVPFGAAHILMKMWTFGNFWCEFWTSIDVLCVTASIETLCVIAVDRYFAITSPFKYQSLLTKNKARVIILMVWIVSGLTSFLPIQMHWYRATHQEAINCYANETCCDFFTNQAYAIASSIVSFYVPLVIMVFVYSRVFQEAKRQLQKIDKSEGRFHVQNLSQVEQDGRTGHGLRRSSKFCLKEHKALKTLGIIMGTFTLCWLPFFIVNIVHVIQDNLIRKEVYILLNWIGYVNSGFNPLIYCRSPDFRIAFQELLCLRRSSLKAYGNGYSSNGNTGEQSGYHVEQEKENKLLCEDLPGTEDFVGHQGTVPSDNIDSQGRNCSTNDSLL
D(2) dopamine receptor (Homo sapiens), sequence (P14416 whole entry, looked up): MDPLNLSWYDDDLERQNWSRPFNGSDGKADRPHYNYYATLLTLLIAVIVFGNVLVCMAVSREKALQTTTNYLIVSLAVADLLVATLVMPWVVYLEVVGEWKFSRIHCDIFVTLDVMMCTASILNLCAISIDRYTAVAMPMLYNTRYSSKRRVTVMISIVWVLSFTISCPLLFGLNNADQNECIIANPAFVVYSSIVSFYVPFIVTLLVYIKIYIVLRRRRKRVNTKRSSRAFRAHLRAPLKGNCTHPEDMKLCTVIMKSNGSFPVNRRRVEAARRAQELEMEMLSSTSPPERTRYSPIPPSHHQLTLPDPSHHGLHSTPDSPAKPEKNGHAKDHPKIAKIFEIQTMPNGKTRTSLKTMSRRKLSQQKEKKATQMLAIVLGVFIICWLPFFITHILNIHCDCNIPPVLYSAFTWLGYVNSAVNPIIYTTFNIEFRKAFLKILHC
KiSS-1 receptor (Homo sapiens), sequence (Q969F8 whole entry, looked up): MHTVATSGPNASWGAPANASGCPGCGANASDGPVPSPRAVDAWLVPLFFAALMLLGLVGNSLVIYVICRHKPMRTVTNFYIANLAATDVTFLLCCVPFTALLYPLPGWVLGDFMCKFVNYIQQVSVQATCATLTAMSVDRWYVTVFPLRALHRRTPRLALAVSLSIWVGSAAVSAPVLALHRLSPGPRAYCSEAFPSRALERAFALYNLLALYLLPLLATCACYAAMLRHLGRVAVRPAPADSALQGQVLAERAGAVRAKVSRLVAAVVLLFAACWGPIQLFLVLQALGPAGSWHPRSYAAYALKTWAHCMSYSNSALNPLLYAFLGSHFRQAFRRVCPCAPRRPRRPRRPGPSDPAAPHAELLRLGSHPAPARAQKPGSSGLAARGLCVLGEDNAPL

CC(=O)OCC(=O)[C@@]1(O)CC[C@H]2[C@@H]3CCC4=CC(=O)CC[C@]4(C)[C@H]3C(=O)C[C@@]21C
inactive: [1] | [2] | [3] | [4] | [5] | [6] | [7] | [8]

CCCCCCOc1cc(C)c(O)c(C)c1C
active: [1] 31 µM | [5] 26 µM | [12] 19 µM | [13] 39.4 µM
inactive: [2] | [9] | [4] | [10] | [11] | [14] | [8]

Clc1ccc2cc3ccccc3cc2c1
not listed: [4] | [5] | [7] | [9] | [10] | [11] | [19] | [20]
inactive: all other assays above

O=C(Nc1cccc(C(F)(F)F)c1)c1cc(Br)cc(Br)c1O
inactive: [3] | [10] | [11] | [12] | [13] | [16] | [8] | [18]
active: [1] 7.7 µM | [2] 9.69 µM | [5] 9.13 µM | [17] 61.1 µM

CC(Cc1cccc(C(F)(F)F)c1)NCCOC(=O)c1ccccc1 (configuration not stated)
active: [12] 20.5 µM | [17] 29.8 µM
not listed: [3] | [6] | [13] | [14] | [19] | [20]
inactive: all other assays above

O=C1C=CC(=O)N1c1ccc(Cc2ccc(N3C(=O)C=CC3=O)cc2)cc1
active: [1] 27.3 µM | [2] 9.69 µM | [5] 16.2 µM | [12] 37.5 µM | [13] 43.6 µM | [18] 4.33 µM
inactive: [9] | [4] | [10] | [11]

CN1CCN2c3ccccc3Cc3ccccc3C2C1 (configuration not stated)
not listed: [3] | [5] | [6] | [12] | [13] | [14] | [16] | [20]
inactive: all other assays above

C[C@H](CCC(=O)O)[C@H]1CC[C@H]2[C@@H]3CC[C@@H]4C[C@H](O)CC[C@]4(C)[C@H]3C[C@H](O)[C@]12C
not listed: [3] | [7] | [12] | [14] | [16] | [19] | [20]
inactive: all other assays above

O=[N+]([O-])c1cc(C2CCCCC2)c(O)c([N+](=O)[O-])c1
inactive: [10] | [11] | [12] | [16] | [18]
active: [1] 19.3 µM | [2] 13.6 µM | [3] 38.8 µM | [5] 20.4 µM | [6] 20.4 µM

CO/N=C1\CN(c2nc3c(cc2F)c(=O)c(C(=O)O)cn3C2CC2)CC1CN (configuration not stated)
not listed: [5] | [7] | [9] | [10] | [11] | [17] | [20]
inactive: all other assays above

O=C1NC(=O)c2cc([N+](=O)[O-])ccc21
active: [13] 55.4 µM
not listed: [3] | [20]
inactive: all other assays above

Cc1cc2c(C(C)C)c(O)c(O)c(C=O)c2c(O)c1-c1c(C)cc2c(C(C)C)c(O)c(O)c(C=O)c2c1O
inactive: [2] | [9] | [4] | [10] | [11] | [14] | [16] | [17]
active: [1] 10.6 µM | [6] 11.2 µM

NCc1ccccc1
not listed: [4] | [9] | [10] | [13] | [19]
inactive: all other assays above

Cc1nc(N)nc(N)c1-c1ccc(Cl)c(Cl)c1
active: [14] 7.29 µM
not listed: [3] | [6] | [8] | [20]
inactive: all other assays above

CCCCCCCCCCCCCCCCCC[N+](C)(C)C
active: [1] 61.3 µM | [5] 40.9 µM | [6] 16.3 µM | [13] 34.8 µM
inactive: [2] | [9] | [4] | [10] | [11] | [12] | [16] | [8] | [18]
